The source made the active and inactive calls. How the calls were made is not given here.
Test: Vero 76 cell cytotoxicity, dose response, cytotoxicity control for VEEV inhibitor project, set 9 (AID 651930)
Conditions: Vero 76 cytotoxicity; series mostly up to 25 µM

Compound | outcome | viability
COc1ccc(-n2c(CN3CCNCC3)nc3ccc([N+](=O)[O-])cc3c2=O)cc1 | inactive | 
O=C1CN(Cc2nc3ccc([N+](=O)[O-])cc3c(=O)n2-c2ccccc2F)CCN1 | inactive | 
CN1CCN(C)C(=Nc2ccc(F)cc2C(=O)Nc2ccccc2)C1 | inactive | 
O=c1nc(Nc2ccc(CCc3ccccc3)cc2)sc2ncccc12 | inactive | 
COc1ccc(NC(=O)c2cc([N+](=O)[O-])ccc2N=C2CN(C)CCN2C)cc1 |  | 90.4% [at 5 µM] (inactive)
CCN1CCN(Cc2nc3c([N+](=O)[O-])cccc3c(=O)n2-c2ccccc2)CC1 | inactive | 
CCN(CC)c1nc(=O)c2cccnc2s1 | inactive | 
CCN1CCN(c2nc3ccc([N+](=O)[O-])cc3c(=O)n2-c2ccccc2)CC1 | inactive | 
CCN1CCN(Cc2nc3ncc([N+](=O)[O-])cc3c(=O)n2-c2ccccc2)CC1 | inactive | 
O=c1c2cc([N+](=O)[O-])ccc2nc(CN2CCNCC2)n1-c1ccccc1 | inactive | 
CN(C)c1ccc(-n2c(CN3CCNCC3)nc3ccc([N+](=O)[O-])cc3c2=O)cc1 | inactive | 
O=c1c2cc([N+](=O)[O-])ccc2nc(CN2CCNCC2)n1-c1ccsc1 | inactive | 
O=c1c2cc([N+](=O)[O-])ccc2nc(CN2CCNCC2)n1-c1ccccc1F | inactive | 
O=c1c2cc([N+](=O)[O-])ccc2nc(C2CCNCC2)n1-c1ccccc1 | inactive | 
O=c1nc(Nc2ccc(OCc3ccccc3)cc2)sc2ncccc12 | inactive | 
CNCCCN(C)Cc1nc2ccc([N+](=O)[O-])cc2c(=O)n1-c1ccccc1 | inactive | 
CCN1CCN(Cc2nc3ccc([N+](=O)[O-])cc3c(=O)n2-c2ccccc2F)CC1 | inactive | 
O=c1nc(Nc2cccc(OCc3ccccc3)c2)sc2ncccc12 | inactive | 
O=c1nc(Nc2ccc(OCc3ccccc3)cc2)sc2ncc(F)cc12 | inactive | 
CCN1CCN(Cc2nc3ccc([N+](=O)[O-])cc3c(=O)n2-c2ccccc2)CC1 | inactive | 
CCN1CCN(C(c2nc3ncc([N+](=O)[O-])cc3c(=O)n2-c2ccccc2)C(c2nc3ncc([N+](=O)[O-])cc3c(=O)n2-c2ccccc2)N2CCN(CC)CC2)CC1 (stereo unspecified) | inactive | 

Source: PubChem BioAssay AID651930 (Southern Research Specialized Biocontainment Screening …, 2012)
